# “And” between values parts separate entries of the source, which are not always exact repeats. Equal entries are not always repeated. Out of some 5,500 compounds screened, about 2,000 (36%) were called active. Roughly 18% stayed inconclusive and do not appear here. This is one part of the list. Values without a mark were called inactive. Rule as the data show it: active = normalized growth mostly below about 0.91 (no sharp cut-off); inconclusive = no clear call, values can overlap the other calls; inactive = mostly above about 0.92.
# Assay: chemical genetic growth profiling, strain panel (AID 1159580);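 also: tested at 20 µM; growth read once vehicle control cultures reached saturation at 30 °C; 1 = growth at the plate median or of vehicle wells; lower values mean less growth of the strain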
# Conditions: S. cerevisiae deletion strains, growth OD
smiles,measurement,setting,value
CC(=O)O[C@H]1CC[C@@]2(C)C(C[C@@H](OC(C)=O)[C@@]3(C)C4=CC(=O)O[C@@H](c5ccoc5)[C@]4(C)CCC23)C1(C)C (stereo partly drawn),normalized growth,"locus YAL021C, strain ccr4, stronger effect = lower value",1
same,normalized growth,"locus YAL026C, strain drs2, stronger effect = lower value",1.01
same,normalized growth,"locus YAL030W, strain snc1, stronger effect = lower value",0.999
same,normalized growth,"locus YBL061C, strain skt5, stronger effect = lower value",0.997
same,normalized growth,"locus YBR009C, strain hhf1, stronger effect = lower value",1.02
same,normalized growth,"locus YBR021W, strain FUR4, stronger effect = lower value",0.981
same,normalized growth,"locus YBR023C, strain chs3, stronger effect = lower value",0.996
same,normalized growth,"locus YBR171W, strain sec66, stronger effect = lower value",1
same,normalized growth,"locus YBR229C, strain ROT2, stronger effect = lower value",1.01
same,normalized growth,"locus YBR231C, strain swc5, stronger effect = lower value",1.01
same,normalized growth,"locus YBR279W, strain paf1, stronger effect = lower value",1
same,normalized growth,"locus YCL011C, strain gbp2, stronger effect = lower value",1.01
same,normalized growth,"locus YCL016C, strain dcc1, stronger effect = lower value",1.01
same,normalized growth,"locus YCL029C, strain bik1, stronger effect = lower value",0.989
same,normalized growth,"locus YCL061C, strain MRC1, stronger effect = lower value",0.994
same,normalized growth,"locus YCL069W, strain vba3, stronger effect = lower value",1.02
same,normalized growth,"locus YCR088W, strain abp1, stronger effect = lower value",1
same,normalized growth,"locus YDL005C, strain med2, stronger effect = lower value",1
same,normalized growth,"locus YDL035C, strain GPR1, stronger effect = lower value",1.02
same,normalized growth,"locus YDL040C, strain nat1, stronger effect = lower value",1
same,normalized growth,"locus YDL074C, strain BRE1, stronger effect = lower value",1
same,normalized growth,"locus YDL101C, strain DUN1, stronger effect = lower value",0.999
same,normalized growth,"locus YDL134C, strain PPH21, stronger effect = lower value",1
same,normalized growth,"locus YDL185W, strain tfp1, stronger effect = lower value",1
same,normalized growth,"locus YDL192W, strain arf1, stronger effect = lower value",0.988
same,normalized growth,"locus YDR001C, strain nth1, stronger effect = lower value",1
same,normalized growth,"locus YDR069C, strain doa4, stronger effect = lower value",1.02
same,normalized growth,"locus YDR101C, strain arx1, stronger effect = lower value",1.01
same,normalized growth,"locus YDR137W, strain rgp1, stronger effect = lower value",0.96
same,normalized growth,"locus YDR150W, strain NUM1, stronger effect = lower value",1.01
same,normalized growth,"locus YDR159W, strain sac3, stronger effect = lower value",1
same,normalized growth,"locus YDR162C, strain NBP2, stronger effect = lower value",0.992
same,normalized growth,"locus YDR195W, strain ref2",1.02
same,normalized growth,"locus YDR297W, strain sur2, stronger effect = lower value",1.02
same,normalized growth,"locus YDR318W, strain mcm21, stronger effect = lower value",0.998
same,normalized growth,"locus YDR334W, strain swr1, stronger effect = lower value",1.01
same,normalized growth,"locus YDR335W, strain msn5, stronger effect = lower value",0.997
same,normalized growth,"locus YDR388W, stronger effect = lower value",1
same,normalized growth,"locus YDR392W, strain spt3, stronger effect = lower value",0.974
same,normalized growth,"locus YDR502C, strain sam2, stronger effect = lower value",0.992
same,normalized growth,"locus YEL003W, strain gim4, stronger effect = lower value",1
same,normalized growth,"locus YEL037C, strain rad23, stronger effect = lower value",1
same,normalized growth,"locus YEL061C, strain CIN8 (second series), stronger effect = lower value",1.01
same,normalized growth,"locus YEL061C, strain CIN8, stronger effect = lower value",1.01
same,normalized growth,"locus YER015W, strain faa2, stronger effect = lower value",0.991
same,normalized growth,"locus YER016W, strain bim1, stronger effect = lower value",0.997
same,normalized growth,"locus YER110C, stronger effect = lower value",0.992
same,normalized growth,"locus YER111C, strain swi4, stronger effect = lower value",1.01
same,normalized growth,"locus YER155C, strain BEM2 (second series), stronger effect = lower value",0.992
same,normalized growth,"locus YER155C, strain BEM2, stronger effect = lower value",1.01
same,normalized growth,"locus YER167W, strain BCK2, stronger effect = lower value",1.01
same,normalized growth,"locus YFR010W, strain ubp6, stronger effect = lower value",1
same,normalized growth,"locus YGL078C, strain dbp3, stronger effect = lower value",0.992
same,normalized growth,"locus YGL086W, strain mad1, stronger effect = lower value",1.01
same,normalized growth,"locus YGL167C, strain pmr1, stronger effect = lower value",1.01
same,normalized growth,"locus YGL173C, strain kem1, stronger effect = lower value",1.01
same,normalized growth,"locus YGL227W, strain vid30, stronger effect = lower value",0.997
same,normalized growth,"locus YGL240W, strain doc1, stronger effect = lower value",1.02
same,normalized growth,"locus YGL248W, strain PDE1, stronger effect = lower value",1
same,normalized growth,"locus YGL253W, strain hxk2, stronger effect = lower value",1
same,normalized growth,"locus YGR078C, strain PAC10, stronger effect = lower value",0.988
same,normalized growth,"locus YGR135W, strain pre9, stronger effect = lower value",0.975
same,normalized growth,"locus YGR229C, strain SMI1, stronger effect = lower value",1
same,normalized growth,"locus YGR252W, strain gcn5, stronger effect = lower value",0.929
same,normalized growth,"locus YHR013C, strain ard1, stronger effect = lower value",0.978
same,normalized growth,"locus YHR027C, strain rpn1, stronger effect = lower value",1.01
same,normalized growth,"locus YHR030C, strain SLT2, stronger effect = lower value",0.955
same,normalized growth,"locus YHR079C, strain IRE1 (second series), stronger effect = lower value",0.993
same,normalized growth,"locus YHR079C, strain IRE1, stronger effect = lower value",0.98
same,normalized growth,"locus YHR094C, strain hxt1, stronger effect = lower value",0.998
same,normalized growth,"locus YHR129C, strain ARP1, stronger effect = lower value",1.01
same,normalized growth,"locus YHR142W, strain chs7, stronger effect = lower value",1
same,normalized growth,"locus YHR200W, strain rpn10, stronger effect = lower value",0.994
same,normalized growth,"locus YIL066C, strain RNR3, stronger effect = lower value",1.02
same,normalized growth,"locus YIL073C, strain SPO22, stronger effect = lower value",1.02
same,normalized growth,"locus YIL125W, strain kgd1, stronger effect = lower value",1.01
same,normalized growth,"locus YIR030C, strain dcg1, stronger effect = lower value",0.991
same,normalized growth,"locus YJL092W, strain hpr5, stronger effect = lower value",0.996
same,normalized growth,"locus YJL095W, strain BCK1 (second series), stronger effect = lower value",0.99
same,normalized growth,"locus YJL095W, strain BCK1, stronger effect = lower value",0.985 and 0.949
same,normalized growth,"locus YJL115W, strain asf1, stronger effect = lower value",0.993
same,normalized growth,"locus YJL129C, strain trk1, stronger effect = lower value",0.99
same,normalized growth,"locus YJL134W, strain LCB3, stronger effect = lower value",1.01
same,normalized growth,"locus YJL154C, strain vps35, stronger effect = lower value",0.994
same,normalized growth,"locus YJL164C, strain tpk1, stronger effect = lower value",1.01
same,normalized growth,"locus YJL166W, strain qcr8, stronger effect = lower value",1.02
same,normalized growth,"locus YJL168C, strain set2, stronger effect = lower value",0.986
same,normalized growth,"locus YJL187C, strain SWE1 (second series), stronger effect = lower value",0.997
same,normalized growth,"locus YJL187C, strain SWE1, stronger effect = lower value",1.01
same,normalized growth,"locus YJR066W, strain TOR1, stronger effect = lower value",0.9
same,normalized growth,"locus YJR075W, strain HOC1, stronger effect = lower value",1.01
same,normalized growth,"locus YKL009W, strain mrt4, stronger effect = lower value",1.21 [resistant] (active)
same,normalized growth,"locus YKL068W, stronger effect = lower value",0.984
same,normalized growth,"locus YKL085W, strain MDH1 (second series), stronger effect = lower value",1.02
same,normalized growth,"locus YKL085W, strain MDH1, stronger effect = lower value",1.02
same,normalized growth,"locus YKL160W, strain elf1, stronger effect = lower value",1
same,normalized growth,"locus YKL190W, strain CNB1, stronger effect = lower value",1
same,normalized growth,"locus YKR001C, strain vps1, stronger effect = lower value",0.983
same,normalized growth,"locus YKR026C, strain gcn3, stronger effect = lower value",1.01
same,normalized growth,"locus YKR091W, strain srl3, stronger effect = lower value",1
same,normalized growth,"locus YLL001W, strain dnm1, stronger effect = lower value",1.01
same,normalized growth,"locus YLL026W, stronger effect = lower value",0.995
same,normalized growth,"locus YLL041C, strain sdh2, stronger effect = lower value",0.987
same,normalized growth,"locus YLR027C, strain aat2, stronger effect = lower value",1
same,normalized growth,"locus YLR039C, strain RIC1, stronger effect = lower value",0.985
same,normalized growth,"locus YLR058C, strain SHM2, stronger effect = lower value",1.01
same,normalized growth,"locus YLR102C, strain apc9, stronger effect = lower value",0.997
same,normalized growth,"locus YLR113W, strain HOG1, stronger effect = lower value",0.966
same,normalized growth,"locus YLR221C, strain rsa3, stronger effect = lower value",1.02
same,normalized growth,"locus YLR258W, strain gsy2, stronger effect = lower value",0.995
same,normalized growth,"locus YLR262C, strain YPT6 (second series), stronger effect = lower value",0.979
same,normalized growth,"locus YLR262C, strain YPT6, stronger effect = lower value",1.02
same,normalized growth,"locus YLR268W, strain sec22, stronger effect = lower value",1.01
same,normalized growth,"locus YLR320W, strain mms22, stronger effect = lower value",0.999
same,normalized growth,"locus YLR342W, strain FKS1, stronger effect = lower value",1
same,normalized growth,"locus YLR357W, strain rsc2, stronger effect = lower value",1.01
same,normalized growth,"locus YLR370C, strain arc18, stronger effect = lower value",1.02
same,normalized growth,"locus YLR371W, strain rom2, stronger effect = lower value",1
same,normalized growth,"locus YLR384C, strain iki3, stronger effect = lower value",0.987
same,normalized growth,"locus YLR418C, strain cdc73, stronger effect = lower value",0.954
same,normalized growth,"locus YML016C, strain PPZ1, stronger effect = lower value",1.01
same,normalized growth,"locus YML032C, strain rad52, stronger effect = lower value",0.985
same,normalized growth,"locus YML120C, strain ndi1, stronger effect = lower value",1.02
same,normalized growth,"locus YML124C, strain tub3, stronger effect = lower value",0.987
same,normalized growth,"locus YMR058W, strain fet3, stronger effect = lower value",1
same,normalized growth,"locus YMR078C, strain ctf18, stronger effect = lower value",0.981
same,normalized growth,"locus YMR125W, strain sto1, stronger effect = lower value",0.99
same,normalized growth,"locus YMR129W, stronger effect = lower value",1
same,normalized growth,"locus YMR205C, strain PFK2, stronger effect = lower value",1.01
same,normalized growth,"locus YMR223W, strain ubp8, stronger effect = lower value",0.983
same,normalized growth,"locus YMR231W, strain pep5, stronger effect = lower value",0.991
same,normalized growth,"locus YMR263W, strain SAP30, stronger effect = lower value",1.01
same,normalized growth,"locus YMR307W, strain GAS1, stronger effect = lower value",1.03
same,normalized growth,"locus YNL067W, strain RPL9B, stronger effect = lower value",0.997
same,normalized growth,"locus YNL071W, strain lat1, stronger effect = lower value",1.01
same,normalized growth,"locus YNL153C, strain GIM3, stronger effect = lower value",0.999
same,normalized growth,"locus YNL183C, strain NPR1, stronger effect = lower value",0.935
same,normalized growth,"locus YNL209W, strain ssb2, stronger effect = lower value",1.02
same,normalized growth,"locus YNL233W, strain BNI4, stronger effect = lower value",1.02
same,normalized growth,"locus YNL248C, strain rpa49, stronger effect = lower value",1.01
same,normalized growth,"locus YNL250W, strain rad50, stronger effect = lower value",0.995
same,normalized growth,"locus YNL271C, strain bni1, stronger effect = lower value",1
same,normalized growth,"locus YNL298W, strain CLA4, stronger effect = lower value",1.01
same,normalized growth,"locus YNL307C, strain MCK1, stronger effect = lower value",0.995
same,normalized growth,"locus YNL322C, strain KRE1 (second series), stronger effect = lower value",0.987
same,normalized growth,"locus YNL322C, strain KRE1, stronger effect = lower value",1.01
same,normalized growth,"locus YNR049C, strain mso1, stronger effect = lower value",1.01
same,normalized growth,"locus YNR052C, strain pop2, stronger effect = lower value",0.987
same,normalized growth,"locus YOL006C, strain TOP1, stronger effect = lower value",0.965
same,normalized growth,"locus YOL012C, strain htz1",1.15
same,normalized growth,"locus YOL147C, strain pex11, stronger effect = lower value",1
same,normalized growth,"locus YOR001W, strain rrp6, stronger effect = lower value",1.01
same,normalized growth,"locus YOR061W, strain CKA2, stronger effect = lower value",1.01
same,normalized growth,"locus YOR069W, strain VPS5, stronger effect = lower value",1
same,normalized growth,"locus YOR070C, strain gyp1, stronger effect = lower value",1.01
same,normalized growth,"locus YOR080W, strain dia2, stronger effect = lower value",1
same,normalized growth,"locus YOR083W, strain WHI5, stronger effect = lower value",1
same,normalized growth,"locus YOR106W, strain vam3, stronger effect = lower value",1.03
same,normalized growth,"locus YOR136W, strain idh2, stronger effect = lower value",0.992
same,normalized growth,"locus YOR144C, strain elg1, stronger effect = lower value",0.995
same,normalized growth,"locus YOR184W, strain ser1, stronger effect = lower value",1.01
same,normalized growth,"locus YOR231W, strain MKK1, stronger effect = lower value",0.957
same,normalized growth,"locus YOR265W, strain rbl2, stronger effect = lower value",1.02
same,normalized growth,"locus YOR270C, strain vph1, stronger effect = lower value",0.886
same,normalized growth,"locus YOR290C, strain snf2, stronger effect = lower value",0.998
same,normalized growth,"locus YOR316C, strain cot1, stronger effect = lower value",0.997
same,normalized growth,"locus YPL051W, strain arl3, stronger effect = lower value",0.997
same,normalized growth,"locus YPL055C, strain LGE1, stronger effect = lower value",1.03
same,normalized growth,"locus YPL078C, strain atp4, stronger effect = lower value",1.01
same,normalized growth,"locus YPL106C, strain sse1, stronger effect = lower value",1.02
same,normalized growth,"locus YPL240C, strain hsp82, stronger effect = lower value",0.998
same,normalized growth,"locus YPL241C, strain CIN2, stronger effect = lower value",1
same,normalized growth,"locus YPL256C, strain CLN2, stronger effect = lower value",0.96
same,normalized growth,"locus YPR119W, strain clb2, stronger effect = lower value",0.992
same,normalized growth,"locus YPR141C, strain kar3, stronger effect = lower value",0.99
same,normalized growth,"locus YPR163C, strain tif3, stronger effect = lower value",0.989
same,normalized growth,"locus YPR167C, strain met16, stronger effect = lower value",0.985
same,normalized growth,"strain wtn01, stronger effect = lower value",0.993

# Reference: PubChem BioAssay AID1159580 (chemical genetic matrix, 2015)
